Assay results from PubChem BioAssay (NCI).
This is part of a sample that, as a whole, favours compounds with a hit. Of some 79,000 tested, about 15% had one in any assay. Cut-off read from the data, not from the text of the source: active = growth inhibition above about 70%; inactive = the rest.

How the values were obtained:
[1] = NCI Yeast Anticancer Drug Screen. Data for the rad50 strain (AID 155);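 note: 0% = growth of vehicle-only cultures of the same strain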; settings: S. cerevisiae rad50 strain growth inhibition, hits give high values; at 50.0 µM unless noted
In short: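 Genetically altered yeast (DNA repair pathway); compound treatment; growth inhibition vs vehicle ctrl.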

[2] = NCI Yeast Anticancer Drug Screen. Data for the mec2-1 strain (AID 157); settings: S. cerevisiae mec2-1 strain, hits give high values; at 50.0 µM unless noted
In short: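 Test agents were screened against the mec2-1 yeast strain, with defined DNA repair or cell cycle alteration. Growth was scored as inhibition against vehicle-only controls.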

[3] = NCI Yeast Anticancer Drug Screen. Data for the sgs1 mgt1 strain (AID 161);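 note: 0% = growth of cultures given vehicle only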; settings: S. cerevisiae sgs1 mgt1 strain, hits give high values; at 50.0 µM unless noted
In short: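 Inhibition of yeast growth, normalised to vehicle-treated controls, is reported for a strain bearing genetic alterations in DNA damage repair.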

[4] = NCI Yeast Anticancer Drug Screen. Data for the cln2 rad14 strain (AID 165);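 note: 0% = growth equal to vehicle treated cultures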; settings: S. cerevisiae cln2 rad14 strain, hits give high values; at 50.0 µM unless noted
In short: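 Growth of compound-exposed yeast (cln2 rad14 genotype) measured and expressed as inhibition relative to vehicle.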

[5] = NCI Yeast Anticancer Drug Screen. Data for the bub3 strain (AID 167); settings: S. cerevisiae bub3 mutant strain, hits give high values; at 50.0 µM unless noted
In short: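 Yeast carrying a defined mutation is treated with each compound, and growth is compared with that of vehicle-exposed cells to give inhibition.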

[6] = NCI Yeast Anticancer Drug Screen. Data for the mlh1 rad18 strain (AID 175); settings: S. cerevisiae mlh1 rad18 strain growth inhibition, hits give high values; at 50.0 µM unless noted
In short: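 In this whole-cell yeast screen, a strain with altered DNA damage repair is challenged with compound, and its growth is measured against matched vehicle-treated controls.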

Measured: growth inhibition

N#C/C(=C/n1c(=S)[nH]c2ccccc21)C(N)=O
inactive: [1] -30.3% | [2] -38.6% | [3] -19.2% | [4] -12.4% | [5] -7.25% | [6] -14.6%

Oc1ccc(Br)cc1/C=N/N1CCN(/N=C/c2cc(Br)ccc2O)CC1
inactive: [1] 22.9% | [2] 6.2% | [3] 35.2% | [4] 14.9% | [5] 1.7% | [6] 25.1%

COC1=CC(=O)CC(C)C12Oc1c(Cl)c(OC)cc(OC)c1C2=O (stereo unspecified)
inactive: [1] 2% | [2] -14.5% | [3] 20% | [4] 13.4% | [5] 67.1% | [6] 17.9%

COC1C(OC(=O)c2ccc(C)[nH]2)C(O)C(Oc2ccc3c(O)c(NC(=O)c4c[nH]c(C(=O)Nc5c(O)c6ccc(OC7OC(C)(C)C(OC)C(OC(=O)c8ccc(C)[nH]8)C7O)c(C)c6oc5=O)c4C)c(=O)oc3c2C)OC1(C)C (stereo unspecified)
inactive: [1] 17% | [2] 8.45% | [3] 15.2% | [4] 24.7% | [5] 11.4% | [6] 26.6%

O=C1NC(=O)C(Cc2ccccc2)(c2cccnc2)N1 (stereo unspecified)
inactive: [1] -28.6% | [2] -17.7% | [3] -5.65% | [4] -36.1% | [5] -0.65% | [6] -22.2%

COc1cc(C)cc(C(=O)O)c1
inactive: [1] -1.85% | [2] -3.5% | [3] 7.3% | [4] -52.4% | [5] -10% | [6] -2.7%

COc1cc2c3c([nH]c2c(OC)c1OC)CCN(Cc1ccccc1)C3
inactive: [1] -27.7% | [2] -15.1% | [3] -10.2% | [4] 6.1% | [5] -0.7% | [6] 10.8%

NCCCCCN
inactive: [1] 14.4% | [2] -1.05% | [3] -15.9% | [4] 12.3% | [5] -16.7% | [6] -1.45%

C=CCOC(=O)NC(CC(C)C)C(=O)NCC(N)=O (stereo unspecified)
inactive: [1] -10.4% | [2] 1.9% | [3] -4.3% | [4] -10.9% | [5] -45.5% | [6] -28%

O=C1OCC/C1=C/c1ccc(N=Nc2c(O)ccc3ccccc23)cc1
inactive: [1] 2.4% | [2] -6.05% | [3] 11.1% | [4] 5.5% | [5] 11.7% | [6] 7.05%

COc1c2c(c(OC)c3ccccc13)C(=O)C1=C(CC=CC1)C2=O
inactive: [1] 4% | [2] 18.4% | [3] -8.6% | [4] -10.1% | [5] 14.6% | [6] 40.1%

NC(N)=N/N=C(/c1ccccc1)c1ccc(O)cc1O
inactive: [1] 20.2% | [2] -15.7% | [3] -8.5% | [4] 9.7% | [5] -48.6% | [6] 14.5%

NC1CC(c2ccccc2)NC(c2ccccc2)C1 (stereo unspecified)
inactive: [1] 10.7% | [2] -2.9% | [3] -4.8% | [4] -8.5% | [5] -14.8% | [6] 16.2%

CC(C)=CC(=O)CC1(C)CCC(c2ccoc2)O1 (stereo unspecified)
inactive: [1] -18.8% | [2] -32.9% | [3] -11.6% | [4] 14% | [5] 6.35% | [6] -16%

CN(C)/N=C(\CBr)c1ccc([N+](=O)[O-])cc1
inactive: [1] -1.8% | [2] 4.9% | [3] 6.75% | [4] 11.2% | [5] -3% | [6] 5.4%

ClCCN1CCOC1=Nc1ccc2c(c1)CCCC2
inactive: [1] -21.2% | [2] -16.9% | [3] 2.6% | [4] 4.4% | [5] -7.25% | [6] -49.2%

C[N+](C)=c1nc(N2CCOCC2)ss1
inactive: [1] 1.95% | [2] 0.65% | [3] 6.8% | [4] 8.95% | [5] -63.4% | [6] -16.9%

Cc1ccc(C(=O)NNC(=O)c2ccc(C)cc2)cc1
inactive: [1] -10.5% | [2] -18.4% | [3] -11.1% | [4] 2.8% | [5] -10.9% | [6] -5.15%

CC1=C2CN(C(=O)OCC(C)C)CCC2C2=C(C(=O)c3ccccc3C2=O)C1C (stereo unspecified)
inactive: [1] 1.4% | [2] -3.75% | [3] 39.6% | [4] 14.6% | [5] -12.2% | [6] 44.5%

O=C(CC1C(=O)Nc2ccccc2S1=O)Nc1cc(Cl)ccc1Cl (stereo unspecified)
inactive: [1] -14.9% | [2] -24.2% | [3] 3.1% | [4] 8.15% | [5] -4.6% | [6] -6.1%

CC(=O)OC1CCC2(C)C(CCC3(C)C2C(=O)C=C2C4CC(C)(C(=O)O)CCC4(C)CCC23C)C1(C)C (stereo unspecified)
inactive: [1] -3.8% | [2] -9.5% | [3] -13% | [4] -4.25% | [5] -5.75% | [6] -8.5%

CCOC(=O)c1[nH]cc(C(=O)O)c1C
inactive: [1] 15.3% | [2] 0.15% | [3] 6.05% | [4] -44.7% | [5] 1.25% | [6] 17.2%

CN1C(=O)n2c(nc3ccccc32)C(Cl)(Cl)C1=O
inactive: [1] 13.8% | [2] 10.3% | [3] 3.25% | [4] 20.4% | [5] 34.7% | [6] 42%

CCOCCOC(=O)COc1ccccc1
inactive: [1] 12.8% | [2] 16.4% | [3] 17.6% | [4] 7% | [5] -7.85% | [6] 3.65%

NC(=S)Nc1ccc(-c2ccccc2)cc1
inactive: [1] 17.4% | [2] 25.9% | [3] 49.1% | [4] -1.65% | [5] 22.8% | [6] 40.3%

ClCCCCCNC1CCCCC1
inactive: [1] -1.2% | [2] -45.6% | [3] -4.3% | [4] -15.7% | [5] -17.2% | [6] -14.2%

CCCOC(CCC(=O)NC(C)(C)C)CC(=O)NC(C)(C)C (stereo unspecified)
inactive: [1] 5.85% | [2] 5.45% | [3] 6.9% | [4] 4.15% | [5] 0.55% | [6] -9.9%

CN(C)C1=CC(=S)NC(c2ccccc2)C1 (stereo unspecified)
inactive: [1] -2.35% | [2] -16.1% | [3] -3.7% | [4] -11.8% | [5] -15% | [6] -0.55%

CN(C)C(=NN=C(N(C)C)N(C)C)N(C)C
inactive: [1] 12.2% | [2] -4.2% | [3] 0.05% | [4] -39% | [5] -5.85% | [6] 1.5%

CC1C(c2ccccc2)OCCN1C(=S)Nc1ccccc1 (stereo unspecified)
inactive: [1] 34.9% | [2] 34.2% | [3] 45.6% | [4] -16.6% | [5] 35.2% | [6] 25.4%

Cc1cc(C)c(C(=O)Cc2ccccc2)c(C)c1
inactive: [1] 18.4% | [2] 15.6% | [3] 20.2% | [4] 12.4% | [5] 11.4% | [6] 9.45%

CCOC(=O)C1CC1
inactive: [1] -9.65% | [2] -39.5% | [3] 1% | [4] 0.05% | [5] -9.75% | [6] -2.7%

CN(/C(=C/C(=O)c1ccccc1)C(=O)c1ccccc1)/C(=C/C(=O)c1ccccc1)C(=O)c1ccccc1
inactive: [1] -27.4% | [2] 3.2% | [3] -0.95% | [4] -5.25% | [5] -4.5% | [6] 26.8%

Nc1nnc2nc(C(C(=O)c3ccc(F)cc3)c3nc4nnc(N)n4[nH]c3=O)c(=O)[nH]n12
inactive: [1] 15.1% | [2] 4.15% | [3] -10.2% | [4] 8.45% | [5] 0.2% | [6] 18.8%

CC(C)c1ccccc1NC(=O)CCC(=O)NN
inactive: [1] -11.1% | [2] -7.95% | [3] -7.95% | [4] 6.1% | [5] -17.8% | [6] -11.7%

COc1ccccc1NC(=O)C(/C=N/C(=S)NNC(C)=O)=C(/C)O
inactive: [1] 0.7% | [2] -16.2% | [3] -27% | [4] -5.9% | [5] -12.6% | [6] 2.45%

OC12c3ccccc3C1CCCCCCCCCC21OCCCO1 (stereo unspecified)
inactive: [1] -2.65% | [2] -19.8% | [3] -42.6% | [4] 6.4% | [5] -30.4% | [6] -23.6%

CCOC(=O)C1(C#N)C(C#N)(C#N)C1(CC)CC (stereo unspecified)
inactive: [1] -11.2% | [2] 19.6% | [3] -1.55% | [4] 10.3% | [5] -6.4% | [6] -20.8%

N#Cc1c(O)c(N=Nc2ccc(Cl)cc2)c(=O)n2c1[nH]c1ccccc12
inactive: [1] 11.6% | [2] 14.2% | [3] 21.2% | [4] 28.9% | [5] 10.5% | [6] 18.7%

COc1cc(CCCC(C(=O)O)C(=O)O)cc(OC)c1OC
inactive: [1] 14.2% | [2] -13.3% | [3] -11.9% | [4] 15.8% | [5] -0.9% | [6] 11.7%

NC(N)=Nc1ccc(-c2ccc(N=C(N)N)cc2)cc1
inactive: [1] -9.35% | [2] 6.4% | [3] 0.85% | [4] -22.2% | [5] -24.9% | [6] -7.95%
